# Screens: PubChem BioAssay, National Center for Advancing Translational Sciences (NCATS)
# D3 ag: agonists of human D3 dopamine receptor. P35462. D3R DiscoveRx beta-arrestin cells, luminescence, 90 min. max activation, %. actives 0.58% (n = 410,000); in the data active means max activation above about 30%; further: 0% is about no effect
#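 Cells at 1500/well, incubated overnight, then treated with pinned compounds (dopamine as control) for 90 min at 37 degrees C. DiscoveRx reagent added for 30 - 60 minutes at room temperature; luminescence read.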
# D1 antagonist: human D1 dopamine receptor antagonism | P21728 | HEK293 TREx D1 cells, calcium flux, dopamine EC80; hits give low values | activity change, negative = inhibition, % at 10 µM | actives 3.2% (n = 360,000) | AID 504652; in the data active means activity change below about -30%; further: on the % scale 0 is the no-effect control and ±100 the full control effect
# Target sequence (P21728 whole entry, looked up): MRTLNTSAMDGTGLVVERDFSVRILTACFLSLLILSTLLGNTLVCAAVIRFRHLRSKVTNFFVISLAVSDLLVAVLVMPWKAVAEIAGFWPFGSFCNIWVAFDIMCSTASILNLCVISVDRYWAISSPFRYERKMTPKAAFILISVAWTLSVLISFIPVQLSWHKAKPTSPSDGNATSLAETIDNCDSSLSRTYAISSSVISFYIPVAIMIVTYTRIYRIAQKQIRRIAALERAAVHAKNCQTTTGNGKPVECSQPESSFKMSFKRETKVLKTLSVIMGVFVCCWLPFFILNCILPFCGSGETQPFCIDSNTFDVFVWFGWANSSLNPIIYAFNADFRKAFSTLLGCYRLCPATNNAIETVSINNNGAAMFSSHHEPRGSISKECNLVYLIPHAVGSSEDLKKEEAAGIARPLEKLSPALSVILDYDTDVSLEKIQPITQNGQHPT
#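 Cells carrying a force-coupled, tetracycline-inducible human D1 receptor report calcium flux. Each well gets a 10 s baseline, compound with 180 s monitoring, then an EC80 dopamine stimulus with a second 180 s kinetic read.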
# D1 ag: activates the human D1 dopamine receptor. HEK293 T-REx D1 cells, calcium flux, agonist mode. activation, % at 2 µM. actives 1% (n = 360,000). AID 504660; in the data active means activation above about 30%; further: 0% is about no effect
#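 Tetracycline-induced HEK293 TREx D1 cells, force-coupled to calcium signalling, were dye-loaded with a no-wash calcium kit. Compound was pin-added after a 10 s baseline. Fluorescence was read kinetically at 1 cycle/s for 180 s, with calcium rises flagged as agonism.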
# D3 antag: D3 dopamine receptor (human) antagonism. P35462. D3R cells, DiscoveRx beta-arrestin luminescence, antagonist mode; hits give low values. max response, negative = inhibition, %. actives 2.5% (n = 360,000). AID 652054; in the data active means max response below about -50%; inconclusive means no clear call, values can overlap the other calls; further: on the % scale 0 is the no-effect control and ±100 the full control effect
#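 Cells expressing the human receptor were seeded at 1500 cells/well, incubated overnight at 37 degrees C in 5% CO2, then exposed to library compounds with dopamine controls for 90 minutes at 37 degrees C before luminescent detection.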
# D1 PAM: enhances dopamine response at the human D1 receptor. HEK293 TREx D1 cells, calcium flux, dopamine EC20 potentiation. actives 0.036% (n = 360,000). potentiation, % at 10 µM. P21728; in the data active means potentiation above about 30%; further: 0% is about no effect
# Active calls of the source: *; u = inconclusive; x = not tested or not shown. In the library only some 6.1% were active in any assay of this set; here they are far more common.
SMILES,D3 ag,D1 antagonist,D1 ag,D3 antag,D1 PAM
O=C(CCCCN1CCCCC1)c1ccccc1,-19.1,x,x,-27.3,x
CCOc1ccc(-c2cc3c(=O)n(CC(=O)Nc4c(C)cccc4C)ccn3n2)cc1,-8.6,-17.6,-0.8,x,-1.1
COc1ccc(C(=O)C(=O)N2CCC(Cc3ccccc3)CC2)cc1OC,-1.8,x,x,6.8,x
Cc1c(Cl)ccc2sc(N3CCN(C(=O)C4CC4)CC3)nc12,11.0,x,7.6,x,0.0
O=C(NCc1ccc(C(F)(F)F)cc1)c1ccc(-c2ccc(F)c(F)c2)c2ccoc12,-13.2,x,x,u,x
COc1cccc(CNC(=O)Cc2c(C)c3c(cc(C)c4c(C)coc43)oc2=O)c1,7.5,-4.7,-0.1,x,1.5
Cc1c(NC(=O)C(C)OC(=O)c2ccc(NC(=O)CC#N)cc2)c(=O)n(-c2ccccc2)n1C (stereo unspecified),11.1,-32.9*,2.2,5.5,1.0
COc1ccc(CNCc2ccncc2)c(OC)c1,-5.8,-9.9,6.4,21.2,4.3
CCOC(=O)C1CCN(CC(=O)N2CCc3ccccc32)CC1,-25.2,-0.5,4.6,-74.4*,-9.9
O=C(COC(=O)C1CCN(S(=O)(=O)c2cccs2)CC1)NCc1ccc(F)cc1,-7.8,-4.0,13.1,-20.4,0.8
COC(=O)c1sccc1S(=O)(=O)N1CCN(c2cccc(C)c2C)CC1,4.3,-3.7,1.7,x,-4.5
Cc1c(-c2cccc(NC(=O)Cc3ccccc3)c2)nc2ncccn12,-13.2,-5.3,0.5,x,-1.4
CCc1ccccc1NC(=O)c1ccc(CN2C(=O)CCn3nc(C)cc32)cc1,-0.6,5.2,-0.1,x,1.6
COC(=O)CSc1nc2ccc(C)cc2[nH]1,1.7,-36.3*,2.8,-11.8,-10.4
Fc1ccc(-c2cc3nc4c(c(N5CCOCC5)n3n2)CCCC4)cc1,47.1*,-5.1,1.1,45.7,-4.2
Cc1ccc2nc(Cl)c3cc(C(=O)NC4CCCCC4)sc3c2c1,-5.7,-17.9,-0.8,x,-1.4
COc1cc(/C=C2\SC(=S)N(NC(=O)c3ccccc3OC)C2=O)ccc1O,-12.7,-7.2,48.5*,u,9.8
COc1ccc(OC)c(CN2CCN(CC(=O)Nc3ccccc3C(=O)NC3CC3)CC2)c1,0.4,-12.6,-1.0,4.3,-9.8
O=C1C(=O)c2c(C(=O)c3ccccc3)coc2-c2ccccc21,1.6,-57.1*,0.0,-25.5,-1.8
COc1ccc(-c2nc(CSCC(=O)NCCc3ccc(C)cc3)c(C)o2)cc1OC,0.7,-1.4,0.0,x,2.0
Cc1ccc(-n2nc(CO)c(C(=O)NCCCCc3ccccc3)n2)cc1C,-4.2,-5.8,27.5,x,-1.9
C#CCSc1nc(Cc2ccc(Cl)cc2)nc2ccccc12,48.0*,5.6,7.3,19.1,0.3
COCCOC(=O)c1c(NC(=O)CNc2ccc(C)c(F)c2)sc(C(N)=O)c1C,27.8,6.9,2.7,4.8,1.2
COc1ccc2oc(C(=O)NCc3ccccc3CN3CCCC3)c(C)c2c1,-5.5,-57.0*,5.7,-8.5,x
Cc1cc(C)n(-c2nc(NCCN(C)C)c3c4c(sc3n2)CCCC4)n1,-4.8,6.8,32.8*,-7.4,-3.6
SMILES,D3 ag,D1 antagonist,D1 ag,D3 antag,D1 PAM
COC(=O)c1ccc([C@H]2Nc3ccc(S(=O)(=O)Nc4cccc(C)c4)cc3[C@H]3C=CC[C@H]32)cc1,-0.2,-85.4*,0.2,x,1.8
CCOC(=O)CC(NC(=O)c1cc2cc(OC)ccc2oc1=O)c1ccc(OC)cc1 (stereo unspecified),-12.7,-3.7,0.0,x,1.4
COC(=O)CCC(=O)NC(=S)Nc1ccc(S(=O)(=O)Nc2cc(OC)nc(OC)n2)cc1,1.0,3.9,6.2,7.4,1.1
CN(C(=O)CC(=O)Nc1ccc2nc3n(c(=O)c2c1)CCCCC3)c1ccccc1F,-5.8,-2.4,1.0,x,-2.1
Cc1c(C(=O)c2ccc(Cl)c(Cl)c2)cnc2cc3c(cc12)OCO3,2.2,1.6,2.5,-55.8*,0.7
CCOc1ccc(-c2ccc(SCC(=O)NCC3CCCO3)nn2)cc1 (stereo unspecified),-6.2,9.3,1.4,5.8,-3.2
Cc1ccccc1-n1c(CSC(=N)N)nc2ccccc2c1=O,-3.9,-41.5*,1.5,-72.2*,1.5
COc1ccc(OC(C)C(=O)Nc2ccc([N+](=O)[O-])cc2)cc1 (stereo unspecified),-7.1,-44.4*,22.6,3.6,-1.5
COc1cc2[nH]c(=O)n(CCCC(=O)N3CC=C(c4ccccc4)CC3)c(=O)c2cc1OC,-7.6,-1.5,0.5,1.4,-4.7
COc1cc2[nH]c(=O)n(CCC(=O)NCCCN3CCN(c4ccccc4F)CC3)c(=O)c2cc1OC,30.4*,-42.4*,2.1,u,-8.8
CCc1ccc2c(c1)c(N=NC1=NC(=O)CS1)c(O)n2CC,-22.9,-4.4,-0.7,-88.1*,0.7
CC1CCC(NC(=O)CN(C)S(=O)(=O)c2ccc3c(c2)CCC(=O)N3)CC1 (stereo unspecified),2.8,-30.5*,3.3,5.7,-2.4
Cc1cc(NC(=O)CN2C(=O)NC(C)(c3ccc(OC(F)F)cc3)C2=O)no1 (stereo unspecified),5.2,4.3,33.1*,14.5,-6.0
Cc1ccc2c(c1)c1c(c(=O)n(-c3cccc(Cl)c3)c(=O)n1C)n2C,5.2,3.9,-0.9,x,-1.1
O=C(Nc1cccc2cccnc12)c1ccc(Br)cc1,x,11.5,8.3,x,2.9
CC(C)(C)N=C1NN=C(c2ccc(Cl)cc2)CS1,-10.7,-40.4*,-0.1,-8.2,-11.3
COc1ccc(-n2c(SCc3ccccc3F)nc3c([nH]c4ccccc43)c2=O)cc1OC,5.1,17.8,1.8,x,-2.1
COc1cc(-c2cc(C(=O)OCC(=O)NC3CC3)c3ccccc3n2)cc(OC)c1OC,32.5*,x,x,58.4,x
COc1ccc(NC(=O)Nc2ccc(C(C)C)cc2)cc1,-3.8,-36.5*,-0.4,-5.9,-8.8
CCOC(=O)N/N=C\c1sccc1C,13.6,-41.5*,2.0,-0.4,-3.2
Clc1ccc(-n2c(Cc3ccccc3)nnc2SCc2nc(-c3cccs3)no2)cc1,-5.3,5.6,12.1,x,5.3
COc1cccc2[nH]c3ccccc3c(=O)c12,7.3,1.7,1.3,5.6,-0.4
O=C(Nc1ccc(Cl)cc1Cl)C1CCC(=O)N1Cc1ccccc1Cl (stereo unspecified),-17.5,9.2,37.2*,-10.8,-0.5
CCCc1cc(=O)oc2c(CN3CCN(C)CC3)c(O)c(Cl)cc12,8.3,5.7,0.7,1.0,3.9
Nc1nc(-c2ccccc2)c(-c2ccccc2)s1,1.6,-6.9,0.5,0.0,0.5
Nn1c(SCc2cccc(Br)c2)nnc1-c1cccnc1,-6.3,-13.0,-0.6,1.0,7.2
